Experiment [1] deals with Protein kinase C gamma type (Homo sapiens) (UniProt P05129). As to conditions: at 1 µM.
Experiment [2] concerns the target T1, Protein kinase C iota type (Homo sapiens) (UniProt P41743).
T1 sequence (whole entry): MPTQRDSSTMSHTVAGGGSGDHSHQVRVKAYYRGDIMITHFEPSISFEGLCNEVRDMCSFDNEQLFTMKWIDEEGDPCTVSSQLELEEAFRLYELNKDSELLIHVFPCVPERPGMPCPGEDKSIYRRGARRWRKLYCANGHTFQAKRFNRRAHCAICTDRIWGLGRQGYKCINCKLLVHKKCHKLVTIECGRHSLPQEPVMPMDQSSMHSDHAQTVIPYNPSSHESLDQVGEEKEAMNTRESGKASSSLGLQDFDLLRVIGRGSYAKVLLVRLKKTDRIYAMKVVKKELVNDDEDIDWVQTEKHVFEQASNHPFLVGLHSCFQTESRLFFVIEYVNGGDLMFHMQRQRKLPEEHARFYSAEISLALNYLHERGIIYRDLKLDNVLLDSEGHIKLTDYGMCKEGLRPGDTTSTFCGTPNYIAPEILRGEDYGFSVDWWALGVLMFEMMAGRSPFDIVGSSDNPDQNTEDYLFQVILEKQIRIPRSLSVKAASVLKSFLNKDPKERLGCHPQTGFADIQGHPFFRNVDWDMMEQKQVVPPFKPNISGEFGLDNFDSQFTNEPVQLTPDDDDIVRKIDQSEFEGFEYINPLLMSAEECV
As to conditions: at 0.1 µM.

In experiment [3] the target is T1, Protein kinase C iota type (Homo sapiens). As to conditions: at 1 µM.
Experiment [4] concerns the target Protein kinase C theta type (Homo sapiens) (UniProt Q04759). As to conditions: at 0.1 µM.
Experiment [5] shares this target. As to conditions: at 1 µM.
The target in experiment [6] is Protein kinase C beta type (Homo sapiens) (UniProt P05771). As to conditions: at 0.1 µM.
The target is the same in experiment [7]. As to conditions: at 1 µM.
The target of experiment [8] is T2, Serine/threonine-protein kinase D1 (Homo sapiens) (UniProt Q15139).
T2 sequence (whole entry): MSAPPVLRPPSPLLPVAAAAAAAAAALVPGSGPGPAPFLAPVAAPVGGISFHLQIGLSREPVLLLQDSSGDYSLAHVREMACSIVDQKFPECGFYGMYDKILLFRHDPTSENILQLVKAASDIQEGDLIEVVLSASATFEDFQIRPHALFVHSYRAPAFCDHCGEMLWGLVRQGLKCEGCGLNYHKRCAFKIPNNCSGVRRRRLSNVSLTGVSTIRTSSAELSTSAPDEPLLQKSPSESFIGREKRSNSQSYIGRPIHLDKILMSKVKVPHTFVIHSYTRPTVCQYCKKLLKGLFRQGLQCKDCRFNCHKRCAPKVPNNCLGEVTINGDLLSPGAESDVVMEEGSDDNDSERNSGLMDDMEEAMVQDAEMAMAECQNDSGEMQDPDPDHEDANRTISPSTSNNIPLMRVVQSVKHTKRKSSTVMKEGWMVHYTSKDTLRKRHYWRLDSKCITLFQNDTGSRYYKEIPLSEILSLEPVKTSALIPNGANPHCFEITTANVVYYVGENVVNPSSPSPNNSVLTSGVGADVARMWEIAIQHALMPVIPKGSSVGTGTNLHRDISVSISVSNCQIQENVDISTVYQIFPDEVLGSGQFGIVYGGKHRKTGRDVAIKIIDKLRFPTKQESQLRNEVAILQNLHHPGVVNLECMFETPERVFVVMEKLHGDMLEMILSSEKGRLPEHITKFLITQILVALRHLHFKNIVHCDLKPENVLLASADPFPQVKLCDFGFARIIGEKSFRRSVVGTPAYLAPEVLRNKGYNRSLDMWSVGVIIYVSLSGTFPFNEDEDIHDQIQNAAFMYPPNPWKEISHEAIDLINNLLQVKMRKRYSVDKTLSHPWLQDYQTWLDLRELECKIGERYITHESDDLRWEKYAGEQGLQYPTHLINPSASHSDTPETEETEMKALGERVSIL
As to conditions: at 0.1 µM.

Experiment [9] concerns the target T2, Serine/threonine-protein kinase D1 (Homo sapiens). As to conditions: at 1 µM.
Experiment [10] has as its target T3, Serine/threonine-protein kinase D2 (Homo sapiens) (UniProt Q9BZL6).
T3 sequence (whole entry): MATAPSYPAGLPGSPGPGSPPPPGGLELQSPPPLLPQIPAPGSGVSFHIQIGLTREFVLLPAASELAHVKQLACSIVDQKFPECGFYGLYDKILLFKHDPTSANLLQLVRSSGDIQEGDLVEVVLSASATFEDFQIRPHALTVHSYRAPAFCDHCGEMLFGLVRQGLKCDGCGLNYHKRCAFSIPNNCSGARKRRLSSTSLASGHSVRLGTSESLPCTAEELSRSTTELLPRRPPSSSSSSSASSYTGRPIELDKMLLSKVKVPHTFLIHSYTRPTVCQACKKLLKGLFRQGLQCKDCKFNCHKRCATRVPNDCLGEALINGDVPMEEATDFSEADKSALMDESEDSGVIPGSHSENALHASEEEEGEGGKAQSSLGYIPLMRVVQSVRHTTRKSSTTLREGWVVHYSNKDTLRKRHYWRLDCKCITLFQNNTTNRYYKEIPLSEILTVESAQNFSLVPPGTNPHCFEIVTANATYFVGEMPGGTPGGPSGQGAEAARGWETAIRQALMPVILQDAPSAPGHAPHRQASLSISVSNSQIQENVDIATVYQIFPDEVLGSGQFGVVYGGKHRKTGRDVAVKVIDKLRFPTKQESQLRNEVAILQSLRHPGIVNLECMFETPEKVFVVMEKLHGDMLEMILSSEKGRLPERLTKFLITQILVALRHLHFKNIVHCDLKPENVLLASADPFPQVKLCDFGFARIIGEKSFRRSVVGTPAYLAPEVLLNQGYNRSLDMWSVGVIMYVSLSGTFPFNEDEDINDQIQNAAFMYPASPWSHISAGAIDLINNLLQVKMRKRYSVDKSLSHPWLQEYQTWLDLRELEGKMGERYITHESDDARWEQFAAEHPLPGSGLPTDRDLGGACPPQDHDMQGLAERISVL
As to conditions: at 0.1 µM.

For experiment [11], the target named is T3, Serine/threonine-protein kinase D2 (Homo sapiens). As to conditions: at 1 µM.
Experiment [12] deals with T4, Serine/threonine-protein kinase D3 (Homo sapiens) (UniProt O94806).
T4 sequence (whole entry): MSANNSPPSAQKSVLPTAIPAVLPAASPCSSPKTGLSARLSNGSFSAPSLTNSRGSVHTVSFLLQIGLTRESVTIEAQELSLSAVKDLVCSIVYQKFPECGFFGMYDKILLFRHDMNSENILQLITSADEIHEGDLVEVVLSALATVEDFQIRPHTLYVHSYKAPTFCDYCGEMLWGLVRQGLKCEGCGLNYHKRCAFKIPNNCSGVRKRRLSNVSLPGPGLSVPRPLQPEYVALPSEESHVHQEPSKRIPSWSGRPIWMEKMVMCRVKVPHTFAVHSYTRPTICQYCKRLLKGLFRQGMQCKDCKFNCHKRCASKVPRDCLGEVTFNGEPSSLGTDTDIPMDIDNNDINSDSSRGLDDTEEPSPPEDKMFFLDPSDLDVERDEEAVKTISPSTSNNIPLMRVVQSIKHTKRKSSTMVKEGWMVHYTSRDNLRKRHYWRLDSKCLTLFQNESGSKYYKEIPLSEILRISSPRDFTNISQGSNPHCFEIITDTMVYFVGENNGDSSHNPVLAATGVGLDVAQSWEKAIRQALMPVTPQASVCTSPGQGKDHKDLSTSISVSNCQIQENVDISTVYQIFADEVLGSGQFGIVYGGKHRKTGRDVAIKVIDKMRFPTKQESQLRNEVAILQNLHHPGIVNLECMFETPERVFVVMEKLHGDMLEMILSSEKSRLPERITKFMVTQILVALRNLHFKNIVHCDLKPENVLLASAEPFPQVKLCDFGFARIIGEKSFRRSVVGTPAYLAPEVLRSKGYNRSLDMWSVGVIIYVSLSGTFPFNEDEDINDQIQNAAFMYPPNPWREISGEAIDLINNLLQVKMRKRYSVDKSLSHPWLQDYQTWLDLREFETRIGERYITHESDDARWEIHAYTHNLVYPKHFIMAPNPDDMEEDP
As to conditions: at 0.1 µM.

The target of experiment [13] is T4, Serine/threonine-protein kinase D3 (Homo sapiens). As to conditions: at 1 µM.
In experiment [14] the target is T5, cGMP-dependent protein kinase 1 (Homo sapiens) (UniProt Q13976).
T5 sequence (whole entry): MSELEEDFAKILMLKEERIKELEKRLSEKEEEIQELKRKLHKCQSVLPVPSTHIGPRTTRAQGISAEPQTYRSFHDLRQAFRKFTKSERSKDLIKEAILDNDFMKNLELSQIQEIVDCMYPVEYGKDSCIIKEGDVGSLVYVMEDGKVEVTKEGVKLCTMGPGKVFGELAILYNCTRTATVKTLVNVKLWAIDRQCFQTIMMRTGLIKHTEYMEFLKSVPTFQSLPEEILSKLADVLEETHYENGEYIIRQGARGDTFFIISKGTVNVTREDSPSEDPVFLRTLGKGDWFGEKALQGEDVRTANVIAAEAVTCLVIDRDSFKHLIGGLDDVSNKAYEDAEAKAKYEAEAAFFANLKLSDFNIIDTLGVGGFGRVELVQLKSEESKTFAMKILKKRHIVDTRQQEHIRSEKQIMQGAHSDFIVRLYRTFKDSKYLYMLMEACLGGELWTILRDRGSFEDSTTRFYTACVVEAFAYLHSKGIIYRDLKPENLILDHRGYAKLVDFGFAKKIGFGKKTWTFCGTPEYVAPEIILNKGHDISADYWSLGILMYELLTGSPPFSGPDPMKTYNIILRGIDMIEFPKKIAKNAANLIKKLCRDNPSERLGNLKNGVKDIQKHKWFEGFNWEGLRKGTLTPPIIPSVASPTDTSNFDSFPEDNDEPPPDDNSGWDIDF
As to conditions: at 0.1 µM.

Experiment [15] addresses T5, cGMP-dependent protein kinase 1 (Homo sapiens). As to conditions: at 1 µM.
Experiment [16] has as its target T6, cGMP-dependent protein kinase 2 (Homo sapiens) (UniProt Q13237).
T6 sequence (whole entry): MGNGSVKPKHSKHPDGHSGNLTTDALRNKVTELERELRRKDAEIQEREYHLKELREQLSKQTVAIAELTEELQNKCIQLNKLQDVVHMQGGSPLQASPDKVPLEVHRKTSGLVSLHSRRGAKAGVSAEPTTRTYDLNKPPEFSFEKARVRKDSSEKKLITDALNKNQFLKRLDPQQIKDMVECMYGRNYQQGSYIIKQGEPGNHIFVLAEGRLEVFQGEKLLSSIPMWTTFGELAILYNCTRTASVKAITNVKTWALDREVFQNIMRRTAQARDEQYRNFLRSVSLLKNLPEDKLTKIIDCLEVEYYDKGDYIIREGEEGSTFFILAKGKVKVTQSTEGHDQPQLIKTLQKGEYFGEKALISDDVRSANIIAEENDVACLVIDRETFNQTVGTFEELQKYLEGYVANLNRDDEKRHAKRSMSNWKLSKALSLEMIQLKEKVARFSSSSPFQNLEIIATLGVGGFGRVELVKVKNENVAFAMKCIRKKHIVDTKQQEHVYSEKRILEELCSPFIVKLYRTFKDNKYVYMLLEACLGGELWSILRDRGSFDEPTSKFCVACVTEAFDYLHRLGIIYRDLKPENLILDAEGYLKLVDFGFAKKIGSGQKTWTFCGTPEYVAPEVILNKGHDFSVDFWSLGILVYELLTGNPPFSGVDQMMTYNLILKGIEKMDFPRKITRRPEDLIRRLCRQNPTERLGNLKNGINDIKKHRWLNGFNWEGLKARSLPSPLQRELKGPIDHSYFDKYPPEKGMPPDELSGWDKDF
As to conditions: at 0.1 µM.

The target of experiment [17] is T6, cGMP-dependent protein kinase 2 (Homo sapiens). As to conditions: at 1 µM.
The target of experiment [18] is T7, cAMP-dependent protein kinase catalytic subunit PRKX (Homo sapiens) (UniProt P51817).
T7 sequence (whole entry): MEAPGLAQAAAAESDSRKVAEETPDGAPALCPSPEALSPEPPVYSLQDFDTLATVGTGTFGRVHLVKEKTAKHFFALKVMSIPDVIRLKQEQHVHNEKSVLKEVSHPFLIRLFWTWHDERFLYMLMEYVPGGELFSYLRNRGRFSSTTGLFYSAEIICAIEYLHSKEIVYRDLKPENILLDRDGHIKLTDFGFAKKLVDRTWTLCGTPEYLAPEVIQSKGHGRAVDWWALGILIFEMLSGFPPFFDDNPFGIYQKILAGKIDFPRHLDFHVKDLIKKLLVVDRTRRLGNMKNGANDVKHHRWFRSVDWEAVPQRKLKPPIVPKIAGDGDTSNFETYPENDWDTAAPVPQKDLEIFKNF
As to conditions: at 0.1 µM.

The target of experiment [19] is T7, cAMP-dependent protein kinase catalytic subunit PRKX (Homo sapiens). As to conditions: at 1 µM.
The target in experiment [20] is Rho-associated protein kinase 1 (Homo sapiens) (UniProt Q13464). As to conditions: at 0.1 µM.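 Further: values are mean percent inhibition of ROCK1.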
Rho-associated protein kinase 1 (Homo sapiens), sequence (Q13464 2-1354 limits assumed): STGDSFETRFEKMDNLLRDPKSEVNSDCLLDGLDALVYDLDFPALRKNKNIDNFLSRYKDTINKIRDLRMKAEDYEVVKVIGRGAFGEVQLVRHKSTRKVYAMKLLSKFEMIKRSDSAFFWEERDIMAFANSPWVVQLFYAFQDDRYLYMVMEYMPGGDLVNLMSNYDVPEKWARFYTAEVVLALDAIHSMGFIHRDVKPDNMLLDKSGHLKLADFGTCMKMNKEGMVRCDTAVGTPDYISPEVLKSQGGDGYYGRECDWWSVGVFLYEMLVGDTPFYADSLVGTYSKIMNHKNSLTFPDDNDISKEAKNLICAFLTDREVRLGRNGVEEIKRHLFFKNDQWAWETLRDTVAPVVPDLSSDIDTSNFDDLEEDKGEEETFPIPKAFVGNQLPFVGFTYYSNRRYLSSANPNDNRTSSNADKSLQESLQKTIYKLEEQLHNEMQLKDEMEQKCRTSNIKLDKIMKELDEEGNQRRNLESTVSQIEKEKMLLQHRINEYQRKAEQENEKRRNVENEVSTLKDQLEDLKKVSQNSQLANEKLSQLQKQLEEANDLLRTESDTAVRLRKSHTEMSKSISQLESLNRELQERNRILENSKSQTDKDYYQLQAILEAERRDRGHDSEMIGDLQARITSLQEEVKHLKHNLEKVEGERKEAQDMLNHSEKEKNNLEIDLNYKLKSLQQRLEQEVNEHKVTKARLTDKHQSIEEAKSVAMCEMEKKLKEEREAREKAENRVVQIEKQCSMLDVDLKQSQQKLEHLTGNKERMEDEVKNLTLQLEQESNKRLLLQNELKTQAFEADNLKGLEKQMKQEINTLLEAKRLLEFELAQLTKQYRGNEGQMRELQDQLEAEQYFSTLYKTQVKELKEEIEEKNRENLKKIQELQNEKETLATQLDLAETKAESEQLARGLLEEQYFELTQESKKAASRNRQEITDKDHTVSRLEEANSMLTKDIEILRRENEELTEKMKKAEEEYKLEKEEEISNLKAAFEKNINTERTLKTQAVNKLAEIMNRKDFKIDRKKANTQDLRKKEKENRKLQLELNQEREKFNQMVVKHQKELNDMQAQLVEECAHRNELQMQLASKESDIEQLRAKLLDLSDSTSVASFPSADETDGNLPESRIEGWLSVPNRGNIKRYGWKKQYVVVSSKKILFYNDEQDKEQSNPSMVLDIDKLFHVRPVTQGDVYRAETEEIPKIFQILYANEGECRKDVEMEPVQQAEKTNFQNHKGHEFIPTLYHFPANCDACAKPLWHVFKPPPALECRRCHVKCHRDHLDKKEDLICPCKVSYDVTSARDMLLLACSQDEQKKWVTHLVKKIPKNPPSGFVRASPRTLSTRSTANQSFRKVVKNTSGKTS

Protein kinase C beta type (Homo sapiens), sequence (P05771 2-671 limits assumed): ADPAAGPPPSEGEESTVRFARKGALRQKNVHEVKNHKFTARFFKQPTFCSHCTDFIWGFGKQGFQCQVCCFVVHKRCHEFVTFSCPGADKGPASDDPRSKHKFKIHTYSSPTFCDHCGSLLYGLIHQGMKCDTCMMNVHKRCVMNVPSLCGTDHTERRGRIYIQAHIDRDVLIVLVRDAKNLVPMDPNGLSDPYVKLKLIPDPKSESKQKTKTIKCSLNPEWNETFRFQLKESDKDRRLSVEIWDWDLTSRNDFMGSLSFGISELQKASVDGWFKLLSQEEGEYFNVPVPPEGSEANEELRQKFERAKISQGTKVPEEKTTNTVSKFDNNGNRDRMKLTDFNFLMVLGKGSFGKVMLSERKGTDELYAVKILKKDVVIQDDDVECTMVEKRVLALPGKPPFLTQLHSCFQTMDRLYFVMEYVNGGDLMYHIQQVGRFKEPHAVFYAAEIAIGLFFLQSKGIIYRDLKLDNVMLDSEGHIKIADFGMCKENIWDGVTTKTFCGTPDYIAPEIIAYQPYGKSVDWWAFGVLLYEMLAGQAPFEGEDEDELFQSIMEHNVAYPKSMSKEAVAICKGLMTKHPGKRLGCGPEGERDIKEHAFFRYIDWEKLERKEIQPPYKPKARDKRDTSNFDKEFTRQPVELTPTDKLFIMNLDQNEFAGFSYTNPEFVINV
Protein kinase C theta type (Homo sapiens), sequence (Q04759 whole entry, looked up): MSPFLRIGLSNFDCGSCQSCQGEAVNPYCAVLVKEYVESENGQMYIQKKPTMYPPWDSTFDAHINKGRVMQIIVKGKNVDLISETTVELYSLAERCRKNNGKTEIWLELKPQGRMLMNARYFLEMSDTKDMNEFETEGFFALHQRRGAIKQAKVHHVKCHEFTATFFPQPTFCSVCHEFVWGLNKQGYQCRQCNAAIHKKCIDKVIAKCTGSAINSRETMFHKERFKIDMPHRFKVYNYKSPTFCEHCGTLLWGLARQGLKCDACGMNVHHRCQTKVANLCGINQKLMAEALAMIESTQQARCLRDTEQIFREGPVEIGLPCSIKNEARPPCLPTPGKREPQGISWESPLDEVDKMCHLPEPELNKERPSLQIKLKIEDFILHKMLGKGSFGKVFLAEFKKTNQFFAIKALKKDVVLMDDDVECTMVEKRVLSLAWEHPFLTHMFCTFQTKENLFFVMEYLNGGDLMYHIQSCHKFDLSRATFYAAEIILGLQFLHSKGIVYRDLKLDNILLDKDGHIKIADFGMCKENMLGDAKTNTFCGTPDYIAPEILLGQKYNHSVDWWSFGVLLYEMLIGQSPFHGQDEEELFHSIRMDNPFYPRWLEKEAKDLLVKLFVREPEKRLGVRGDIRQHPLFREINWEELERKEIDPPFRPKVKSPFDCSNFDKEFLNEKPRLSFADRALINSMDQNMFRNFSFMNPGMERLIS

Regarding `Cc1c2ccc(N(C)c3ccnc(Nc4cccc(S(N)(=O)=O)c4)n3)cc2nn1C`, the inhibition (as a rule, the relative decrease from the control value, in per cent) is 6.91% in experiment [1]; 1.66% in experiment [2]; 2.75% in experiment [3]; 1.34% in [4]; 2.51% in experiment [5]; 1.36% in [6]. Also, the inhibition in experiment [7] is 2.7%; in experiment [8], -0.64%; in experiment [9], 2.68%; in [10] it was 1.1%; in experiment [11] it was 0.98%; in experiment [12], 2.69%. In addition, the inhibition in experiment [13] was 2.71%; in experiment [14], 3.15%; in [15] it was 5.31%; in experiment [16], 2.54%; in [17], 4.29%; in [18], 2.29%. For the same compound, the inhibition is 1.21% in experiment [19] and 1.12% in experiment [20].

These data come from ChEMBL document CHEMBL1961873, “Compounds: GSK PKIS; Assays: Nanosyn kinase panel” (2012).
